Results on 22 compounds are retold here after PubChem BioAssay.

Test [1] in a line: sensitizers of A549 cells to miR-34 induction, primary screen, imaging, A549 dox-inducible miR-34, nuclei and caspase counts (AID 1347080;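 active = compounds whose cell count with miR-34 switched on is under 0.7 times the count with it off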). As to conditions: A549 miR-34 inducible, Hoechst nuclei count, 48 h.
The nature of test [2]: survival rescue of mitochondrial mutant cells in low glucose, primary screen, MELAS cybrids, Rieske KO mouse fibroblasts, CellTiter-Glo (AID 1508586).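 Note: z relative to plate mean and SD of compound and empty wells.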
[3] abbreviates: stronger effect = lower value, cell number ratio, induced over uninduced.
Setting [4] is: measured here: relative caspase fold change +Dox/-Dox.
Setting [5] is: measured here: total cells with miR-34 induction, stronger effect = lower value.
The mark [6] stands for this setting: measured here: total cells without miR-34 induction.
Where [7] appears, read: MELAS cybrid survival, CellTiter-Glo 48 h, stronger effect = higher value.
Setting [8] is: Rieske KO mouse fibroblast survival, CellTiter-Glo 72 h.

Active and inactive are the calls of the source.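 Rule for the calls, unless noted: active = mean z-score across replicates of 1.96 or higher in either the MELAS or the Rieske mutant cell line; inactive = the rest.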
Note: test concentration not given here.

On to `CC1COCCN1c1cc(C2(S(C)(=O)=O)CC2)nc(-c2cccc3[nH]ccc23)n1` (configuration not stated), for which the fold change in test [1] (setting [3]) is 0.703 (inactive); in test [1] (setting [4]), 2.27. The cell count was 1950 in test [1] (setting [5]) and 2770 in test [1] (setting [6]). For the same compound, the z-score was 2.53 (active) in test [2] (setting [7]) and -0.319 in test [2] (setting [8]).
For `NC1CCCN(c2c(C=C3SC(=O)NC3=O)cccc2-c2ccccc2)C1` (configuration not stated), the fold change was 0.91 (inactive) in test [1] (setting [3]) and 0.316 in test [1] (setting [4]). The cell count in test [1] (setting [5]) came out at 8290; in test [1] (setting [6]) it was 9110. The z-score in test [2] (setting [7]) is -0.282 (inactive); in test [2] (setting [8]) it was 0.224.
With `COC1=CC(=O)CC(C)[C@@]12Oc1c(Cl)c(OC)cc(OC)c1C2=O` (some centres not stated), the fold change was 0.974 (inactive) in test [1] (setting [3]) and 0.639 in test [1] (setting [4]). For the same compound, the cell count worked out at 8290 in test [1] (setting [5]) and 8510 in test [1] (setting [6]). Moreover, the z-score is -0.169 (inactive) in test [2] (setting [7]) and -0.138 in test [2] (setting [8]).
Regarding `Cc1c(Cc2ccc3ccccc3n2)c2cc(F)ccc2n1CC(=O)O`, the figures for the fold change in test [1] (setting [3]) and in test [1] (setting [4]) were 0.985 (inactive) and 0.424, respectively. The cell count stood at 6920 in test [1] (setting [5]) and 7030 in test [1] (setting [6]). For the same compound, the figures for the z-score in test [2] (setting [7]) and in test [2] (setting [8]) were 0.326 (inactive) and -0.0715, respectively.
For `C#C[C@]1(O)CC[C@H]2[C@@H]3CCC4=CC(=O)CC[C@@H]4[C@@H]3CC[C@@]21C`, the fold change in test [1] (setting [3]) was 0.857 (inactive); in test [1] (setting [4]), 0.775. Moreover, the cell count in test [1] (setting [5]) was 7940; in test [1] (setting [6]) it was 9270. Besides, the z-score in test [2] (setting [7]) was -0.24 (inactive); in test [2] (setting [8]) it was -0.172.
As for `CC(C)CN(CC(O)C(Cc1ccccc1)NC(=O)OC1CCOC1)S(=O)(=O)c1ccc(N)cc1` (configuration not stated), the figures for the fold change in test [1] (setting [3]) and in test [1] (setting [4]) were 0.88 (inactive) and 0.898, respectively. Besides, the cell count in test [1] (setting [5]) amounted to 7780; in test [1] (setting [6]) it was 8840. In addition, the z-score was -0.312 (inactive) in test [2] (setting [7]) and 0.463 in test [2] (setting [8]).
With `CCCN1CC(CSC)C[C@@H]2c3cccc4[nH]cc(c34)C[C@H]21` (some centres not stated), the fold change in test [1] (setting [3]) is 0.938 (inactive); in test [1] (setting [4]), 0.485. The cell count in test [1] (setting [5]) amounted to 7000; in test [1] (setting [6]), 7460. For the same compound, the z-score was -0.0829 (inactive) in test [2] (setting [7]) and -0.225 in test [2] (setting [8]).
Regarding `CC(=O)OC1C[C@@H]2CC[C@@H]3[C@@H](CC[C@]4(C)C(OC(C)=O)C([N+]5(C)CCCCC5)C[C@@H]34)[C@@]2(C)CC1[N+]1(C)CCCCC1` (some centres not stated), the fold change in test [1] (setting [3]) is 0.982 (inactive); in test [1] (setting [4]) it was 0.749. Also, the cell count in test [1] (setting [5]) was 10400; in test [1] (setting [6]), 10600. The z-score in test [2] (setting [7]) was -0.344 (inactive); in test [2] (setting [8]), 0.747.
Take `C=C[C@@]1(C)CC(=O)[C@@]2(O)[C@@]3(C)C(O)CCC(C)(C)[C@@H]3C(O)C(OC(C)=O)[C@@]2(C)O1` (some centres not stated): the fold change in test [1] (setting [3]) was 0.968 (inactive); in test [1] (setting [4]), 1.19. Moreover, the cell count in test [1] (setting [5]) came to 8540; in test [1] (setting [6]), 8820. Also, the results for the z-score in test [2] (setting [7]) and in test [2] (setting [8]) were 0.411 (inactive) and -0.394, respectively.
On to `CCN(C)C(=O)Oc1cccc(C(C)N(C)C)c1` (configuration not stated), for which the results for the fold change in test [1] (setting [3]) and in test [1] (setting [4]) were 0.91 (inactive) and 0.79, respectively. The cell count is 8110 in test [1] (setting [5]) and 8910 in test [1] (setting [6]). Further, the z-score was -0.173 (inactive) in test [2] (setting [7]) and 0.451 in test [2] (setting [8]).
As to `Cc1cc(Nc2cc(N3CCN(C)CC3)nc(C=Cc3ccccc3)n2)n[nH]1`, the figures for the fold change in test [1] (setting [3]) and in test [1] (setting [4]) were 1.29 (inactive) and 1.19, respectively. Moreover, the values for the cell count in test [1] (setting [5]) and in test [1] (setting [6]) were 1120 and 872, respectively. Moreover, the z-score is 1.43 (inactive) in test [2] (setting [7]) and -2.06 in test [2] (setting [8]).
As to `CCC(NC(=O)C(C)NC)C(=O)N1CC(O)CC1Cc1c(-c2[nH]c3cc(F)ccc3c2CC2CC(O)CN2C(=O)C(CC)NC(=O)C(C)NC)[nH]c2cc(F)ccc12` (configuration not stated), the fold change in test [1] (setting [3]) is 0.946 (inactive); in test [1] (setting [4]), 0.86. In addition, the figures for the cell count in test [1] (setting [5]) and in test [1] (setting [6]) were 9020 and 9540, respectively. The z-score in test [2] (setting [7]) was -0.425 (inactive); in test [2] (setting [8]), -0.265.
As to `C=C1CCC(O)CC1=CC=C1CCC[C@@]2(C)[C@H]1CC[C@H]2C(C)CCCC(C)(C)O` (some centres not stated), the fold change was 0.933 (inactive) in test [1] (setting [3]) and 0.682 in test [1] (setting [4]). Also, the cell count in test [1] (setting [5]) was determined as 7650; in test [1] (setting [6]), 8200. Besides, the z-score in test [2] (setting [7]) is -0.475 (inactive); in test [2] (setting [8]) it was 0.00368.
With `CCc1ccc(C=C2SC(=S)NC2=O)cc1`, the fold change in test [1] (setting [3]) is 0.911 (inactive); in test [1] (setting [4]), 0.424. The values for the cell count in test [1] (setting [5]) and in test [1] (setting [6]) were 7750 and 8500, respectively. The z-score is -0.119 (inactive) in test [2] (setting [7]) and 0.267 in test [2] (setting [8]).
As to `C=CC1=C(C(=O)O)N2C(=O)[C@H](NC(=O)C(=NO)c3csc(N)n3)[C@H]2SC1`, the fold change in test [1] (setting [3]) was 0.881 (inactive); in test [1] (setting [4]), 1.23. Also, the cell count in test [1] (setting [5]) turned out to be 7750; in test [1] (setting [6]), 8790. For the same compound, the figures for the z-score in test [2] (setting [7]) and in test [2] (setting [8]) were -0.382 (inactive) and 0.812, respectively.
With `CCC(C)[C@H]1O[C@]2(CCC1C)CC1C[C@@H](CC=C(C)C(O[C@H]3CC(OC)C(O[C@H]4CC(OC)C(O)C(C)O4)C(C)O3)C(C)C=CC=C3CO[C@@H]4C(O)C(C)=C[C@H](C(=O)O1)[C@]34O)O2` (some centres not stated), the fold change in test [1] (setting [3]) was 1.18 (inactive); in test [1] (setting [4]), 0.443. For the same compound, the cell count worked out at 3750 in test [1] (setting [5]) and 3170 in test [1] (setting [6]). Further, the figures for the z-score in test [2] (setting [7]) and in test [2] (setting [8]) were -0.0305 (inactive) and 0.298, respectively.
Take `CCCC(=O)Nc1cccc(NC(=O)c2ccccc2Br)c1`: the fold change in test [1] (setting [3]) is 0.957 (inactive); in test [1] (setting [4]), 0.928. Moreover, the cell count in test [1] (setting [5]) is 7570; in test [1] (setting [6]) it was 7910. In addition, the z-score is -0.112 (inactive) in test [2] (setting [7]) and -0.0371 in test [2] (setting [8]).
In the case of `CC1(C)O[C@H]2CC(=O)OC[C@]23[C@H]2CC[C@@]4(C)C(c5ccoc5)OC(=O)C5O[C@]54[C@@]2(C)C(=O)C[C@@H]13` (some centres not stated), the fold change in test [1] (setting [3]) was 0.854 (inactive); in test [1] (setting [4]), 0.906. Further, the cell count in test [1] (setting [5]) stood at 8580; in test [1] (setting [6]), 10000. Besides, the figures for the z-score in test [2] (setting [7]) and in test [2] (setting [8]) were -0.275 (inactive) and -0.503, respectively.
Take `N#CC(=C(N)Sc1ccc(N)cc1)c1ccccc1C(F)(F)F`: the fold change in test [1] (setting [3]) was 0.906 (inactive); in test [1] (setting [4]), 0.881. For the same compound, the cell count in test [1] (setting [5]) was found to be 4690; in test [1] (setting [6]), 5170. Further, the z-score in test [2] (setting [7]) was -0.31 (inactive); in test [2] (setting [8]) it was 0.82.
Consider `CCC(Nc1ncnc2nc[nH]c12)c1nc2cccc(F)c2c(=O)n1-c1ccccc1` (configuration not stated), for which the fold change in test [1] (setting [3]) was 0.873 (inactive); in test [1] (setting [4]), 0.869. Moreover, the cell count came to 6860 in test [1] (setting [5]) and 7860 in test [1] (setting [6]). The z-score in test [2] (setting [7]) was -0.15 (inactive); in test [2] (setting [8]), 0.351.
For `C=C1CC[C@H]2[C@@](C)(CCC(O)[C@@]2(C)CO)C1CC=C1C(=O)OCC1O` (some centres not stated), the results for the fold change in test [1] (setting [3]) and in test [1] (setting [4]) were 0.97 (inactive) and 0.896, respectively. The results for the cell count in test [1] (setting [5]) and in test [1] (setting [6]) were 6090 and 6280, respectively. Moreover, the z-score is -0.657 (inactive) in test [2] (setting [7]) and -0.629 in test [2] (setting [8]).
In the case of `CNC(=O)C(Cc1c[nH]c2ccccc12)NC(=O)C(CC(=O)NO)CC(C)C` (configuration not stated), the fold change is 0.883 (inactive) in test [1] (setting [3]) and 0.261 in test [1] (setting [4]). The cell count in test [1] (setting [5]) was determined as 7640; in test [1] (setting [6]) it was 8650. Moreover, the results for the z-score in test [2] (setting [7]) and in test [2] (setting [8]) were 0.112 (inactive) and 0.643, respectively.
